# Molecular target: T1, Proteasome subunit beta (Trypanosoma cruzi) (UniProt O96673)
# T1 sequence (whole entry): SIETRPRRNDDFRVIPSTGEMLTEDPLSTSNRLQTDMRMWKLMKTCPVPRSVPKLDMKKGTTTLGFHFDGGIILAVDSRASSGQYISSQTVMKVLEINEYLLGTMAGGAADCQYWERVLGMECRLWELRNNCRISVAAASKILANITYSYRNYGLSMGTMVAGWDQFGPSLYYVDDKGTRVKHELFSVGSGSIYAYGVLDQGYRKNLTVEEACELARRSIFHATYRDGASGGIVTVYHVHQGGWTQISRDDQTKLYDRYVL
# Test: Trypanosoma cruzi proteasome chymotrypsin-like activity (TcProtChymo) assay. Also: in the data most compounds retested in dose-response had high values.
# Assay type: functional
# Set-up: scale not given: direction of the effect not stated beside the values
# Conditions: 9.37 µM
row,Structure (SMILES),Percent Effect [%]
1,CN(C)c1cc2c(nn1)CCN(C(=O)C1CCc3ccccc31)C2 (stereo not drawn),-1.06
2,Cc1nnc2n1CCN(C(=O)c1cn(-c3ccccc3Cl)nn1)C2,6.25
3,Cc1cccnc1NC(=O)NC(C)Cn1cccn1 (stereo not drawn),0.845
4,O=C(NCCNC(=O)N1CCC(c2ccccc2)C1)C1CC1 (stereo not drawn),15.5
5,COc1ccnc(N2CCN(C(=O)Cc3ccc(C#N)cc3)CC2)n1,12.7
6,CN(C(=O)NCCCN1CCCC1)C1CCN(c2ccccc2)C1=O (stereo not drawn),20.9
7,Fc1ccc(CNCC2OCCc3cn(CC4CC4)nc32)cc1 (stereo not drawn),12.4
8,CC1CCCCN1CCNC(=O)c1ccn(-c2ccc(F)cc2)n1 (stereo not drawn),18.9
9,Cc1ccc(NC(=O)N2CCOC(C)C2)cc1Cl (stereo not drawn),26.6
10,Cc1ccc(CN(Cc2ccccn2)C2CC(C)(C)NC(C)(C)C2)s1,8.27
11,CN(C)c1ncccc1CNC(=O)N1CCCC1CN1CCCCC1 (stereo not drawn),9.63
12,Cc1nn(CCO)c(C)c1CNC1CCc2c(Cl)cccc21 (stereo not drawn),0.174
13,CCc1nc(C(=O)N2CCN(C)CC2C)nn1-c1ccccc1Cl (stereo not drawn),8.04
14,O=C(Cc1ccsc1)N1CCCC(c2n[nH]c3nccnc23)C1 (stereo not drawn),15.9
15,CN(C)CC(=O)N1CCCC2(CCC(=O)N(CCc3c[nH]cn3)C2)C1 (stereo not drawn),11
16,CCc1n[nH]c(C2CN(C(=O)c3csnn3)CCO2)n1 (stereo not drawn),6.06
17,COc1cccc(CCNC(=O)CN2CCN(C)CC2C)c1 (stereo not drawn),14.5
18,Oc1ccc(N2CCN(Cc3cc4c(cc3Br)OCCO4)CC2)cc1,13.2
19,CC(C)OCCN(Cc1cccc(O)c1)C1CCC(O)CC1 (stereo not drawn),4.89
20,O=C(CCN1CCCC1C1CCCCC1)N1CCc2sccc2C1 (stereo not drawn),-0.18

row,Structure (SMILES),Percent Effect [%]
1,Cc1cnn(CC2CCCN2Cc2cc(=O)n3cccc(C)c3n2)c1 (stereo not drawn),17.8
2,CCc1noc(C2CCCCN2C(=O)c2ccoc2C)n1 (stereo not drawn),13.9
3,CCc1noc(C(C)N2CCN(Cc3nc(C)c(C)o3)CC2)n1 (stereo not drawn),0.668
4,Cc1nn(C)c(C)c1C1CCCN1C(=O)c1cc[nH]n1 (stereo not drawn),5.49
5,CNC(=O)C1Cn2ccnc2C2(CCN(Cc3cccc(C)n3)CC2)O1 (stereo not drawn),9.41
6,CN(Cc1ccc(N2CCCCC2)cc1)Cc1noc(C(C)(C)C)n1,13.8
7,O=C(Cc1ccc2c(c1)OCCO2)NC1CCCC1,5.74
8,CC(C)NC(=O)c1ccc2c(c1)nc1n2CCN(c2ccccc2)C1,15.3
9,CCN(CC)C(=O)CCNc1cncc(-n2nc(C)cc2C)n1,13.1
10,CCn1nc(CC(C)C)cc1C(=O)N1CC[C@@H](O)C1,12.7
11,O=C(c1ccsc1)N1CCc2c(CNc3ncccn3)n[nH]c2C1,1.88
12,Cc1ncsc1CN1C[C@H](C(=O)N2CCCO2)[C@@H]2CCO[C@@H]2C1,16.5
13,CC(C)OCC(=O)N1CCCN(Cc2ccc(C#N)cc2)CC1,10.2
14,Cc1cc2n(n1)CC(CNCc1ccnc(-n3ccnc3C)c1)CN2 (stereo not drawn),22.9
15,CCS(=O)(=O)N1CCC(c2nnc(CN3CCCC3)n2C2CC2)CC1,3.49
16,O=C(NCCc1ccccn1)NC1CCN(c2ncccn2)CC1,12.9
17,CCO[C@@H]1CO[C@@]2(CCCN(C(=O)COc3ccccc3OC)C2)C1,8.7
18,O=C(c1ccc2c(c1)COC2)N1CCN(CC2CC2)CC1,-2.21
19,CN(Cc1ccc(F)cc1)CC1(O)CCCN(CC(C)(C)C)C1=O (stereo not drawn),-3.16

# Species on record: Homo sapiens
# Test: To identify inhibition of the IFN signalling (Jak-Stat) pathway via expression of an eGFP reporter gene under the control of an IFN-stimulated response element (ISRE) containing MxA promoter.
# Assay type: functional
# Set-up: scale not given: direction of the effect not stated beside the values
# Conditions: 30 µM
row,Structure (SMILES),Percent Effect [%]
1,CN(C)c1cc2c(nn1)CCN(C(=O)C1CCc3ccccc31)C2 (stereo not drawn),15.8
2,Cc1nnc2n1CCN(C(=O)c1cn(-c3ccccc3Cl)nn1)C2,0.99
3,Cc1cccnc1NC(=O)NC(C)Cn1cccn1 (stereo not drawn),23.3
4,O=C(NCCNC(=O)N1CCC(c2ccccc2)C1)C1CC1 (stereo not drawn),8.1
5,COc1ccnc(N2CCN(C(=O)Cc3ccc(C#N)cc3)CC2)n1,7.36
6,CN(C(=O)NCCCN1CCCC1)C1CCN(c2ccccc2)C1=O (stereo not drawn),24.5
7,Fc1ccc(CNCC2OCCc3cn(CC4CC4)nc32)cc1 (stereo not drawn),9.33
8,CC1CCCCN1CCNC(=O)c1ccn(-c2ccc(F)cc2)n1 (stereo not drawn),6.78
9,Cc1ccc(NC(=O)N2CCOC(C)C2)cc1Cl (stereo not drawn),10.5
10,Cc1ccc(CN(Cc2ccccn2)C2CC(C)(C)NC(C)(C)C2)s1,5.16
11,CN(C)c1ncccc1CNC(=O)N1CCCC1CN1CCCCC1 (stereo not drawn),3.33
12,Cc1nn(CCO)c(C)c1CNC1CCc2c(Cl)cccc21 (stereo not drawn),8.33
13,CCc1nc(C(=O)N2CCN(C)CC2C)nn1-c1ccccc1Cl (stereo not drawn),12.9
14,O=C(Cc1ccsc1)N1CCCC(c2n[nH]c3nccnc23)C1 (stereo not drawn),17.3
15,CN(C)CC(=O)N1CCCC2(CCC(=O)N(CCc3c[nH]cn3)C2)C1 (stereo not drawn),-2.33
16,CCc1n[nH]c(C2CN(C(=O)c3csnn3)CCO2)n1 (stereo not drawn),3.52
17,COc1cccc(CCNC(=O)CN2CCN(C)CC2C)c1 (stereo not drawn),18.7
18,Oc1ccc(N2CCN(Cc3cc4c(cc3Br)OCCO4)CC2)cc1,27.4
19,CC(C)OCCN(Cc1cccc(O)c1)C1CCC(O)CC1 (stereo not drawn),-1.68
20,O=C(CCN1CCCC1C1CCCCC1)N1CCc2sccc2C1 (stereo not drawn),-25.7

row,Structure (SMILES),Percent Effect [%]
1,Cc1cnn(CC2CCCN2Cc2cc(=O)n3cccc(C)c3n2)c1 (stereo not drawn),-6.92
2,CCc1noc(C2CCCCN2C(=O)c2ccoc2C)n1 (stereo not drawn),-6.22
3,CCc1noc(C(C)N2CCN(Cc3nc(C)c(C)o3)CC2)n1 (stereo not drawn),20.8
4,Cc1nn(C)c(C)c1C1CCCN1C(=O)c1cc[nH]n1 (stereo not drawn),10.6
5,CNC(=O)C1Cn2ccnc2C2(CCN(Cc3cccc(C)n3)CC2)O1 (stereo not drawn),0.488
6,CN(Cc1ccc(N2CCCCC2)cc1)Cc1noc(C(C)(C)C)n1,9.08
7,O=C(Cc1ccc2c(c1)OCCO2)NC1CCCC1,32.2
8,CC(C)NC(=O)c1ccc2c(c1)nc1n2CCN(c2ccccc2)C1,-10.5
9,CCN(CC)C(=O)CCNc1cncc(-n2nc(C)cc2C)n1,6.24
10,CCn1nc(CC(C)C)cc1C(=O)N1CC[C@@H](O)C1,-2.86
11,O=C(c1ccsc1)N1CCc2c(CNc3ncccn3)n[nH]c2C1,9.05
12,Cc1ncsc1CN1C[C@H](C(=O)N2CCCO2)[C@@H]2CCO[C@@H]2C1,-2.42
13,CC(C)OCC(=O)N1CCCN(Cc2ccc(C#N)cc2)CC1,-2.84
14,Cc1cc2n(n1)CC(CNCc1ccnc(-n3ccnc3C)c1)CN2 (stereo not drawn),4.37
15,CCS(=O)(=O)N1CCC(c2nnc(CN3CCCC3)n2C2CC2)CC1,19.7
16,O=C(NCCc1ccccn1)NC1CCN(c2ncccn2)CC1,-1.99
17,CCO[C@@H]1CO[C@@]2(CCCN(C(=O)COc3ccccc3OC)C2)C1,25.1
18,O=C(c1ccc2c(c1)COC2)N1CCN(CC2CC2)CC1,0.542
19,CN(Cc1ccc(F)cc1)CC1(O)CCCN(CC(C)(C)C)C1=O (stereo not drawn),1.55
